Assay outcomes (PubChem BioAssay)
Shown is part of a subset that was picked to be rich in hits.
Pf Dd2 inh: inhibitors of Plasmodium falciparum Dd2 growth. P. falciparum Dd2 growth, SYBR Green, 72 h. Potency, µM (highest dose often 28.9 µM), for inactives: at the top dose activity, negative = inhibition, most hits filed as inhibitors. hit rate 4.3% among 120,000; active = well fitted inhibition curve with a large enough effect;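 also: plate controls were DMSO vehicle for no effect and reference drug for full effect; nearly all actives have a fitted effect of over 65% in size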
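Infected erythrocytes (Dd2, 0.3% parasitemia, 2.5% hematocrit final) are added to compound in RPMI-1640/Albumax II medium, grown 72 h at 37C in low oxygen, then lysed with saponin/Triton-X containing SYBR Green and read by fluorescence.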
* marks the source's active call; other numbers are inactive results; i = inactive; [ ] = dose if it differs, or a comment. Potency is read from the fitted curve at half-maximal effect.

SMILES	Pf Dd2 inh
Cc1ccc(-n2c(C3CCN(C(=O)Cc4ccccc4C)CC3)n[nH]c2=O)cc1	i
COc1cccc(CN2CC[C@H](c3nnc(-c4ccco4)o3)C2)c1	i
Cn1ccnc1C(=O)N1CC(F)(F)C[C@H]1c1nc(C2CC2)no1	22%
Cc1cccc(N2C(=O)N(Cc3cc(=O)n4ccccc4n3)c3ccccc3S2(=O)=O)c1	i
O=C1O[C@@H]2CN(S(=O)(=O)N3CCCC3)C[C@@H]2N1CCCc1ccc(F)cc1	-15%
Cc1ccc(C(=O)NCC2(C)CCOCC2)s1	-12%
Cc1ccc(N2CCN(S(=O)(=O)c3ccc4[nH]c5c(c4c3)CCCCC5)CC2)c(C)c1	-14%
O=C(Cn1cc(S(=O)(=O)c2ccccc2)c(=O)c2cc(Cl)ccc21)Nc1ccc2c(c1)OCO2	8.9µM*
OCC1CN(C2CCC2)CC12CCN(Cc1cc(F)c(F)c(F)c1)CC2 (centres undefined)	-12%
COCCNc1ccc(-c2noc([C@@H]3CCCN3C3CCC3)n2)cn1	i
COCC(=O)NC1CCC12CCN(C(=O)CCC1CCCC1)CC2 (centres undefined)	-24%
COc1ccc(CNC(=O)N2CCC(c3noc(-c4ccccc4)n3)C2)cc1 (centres undefined)	7%[5.79 µM]
O=C(Nc1ccc(F)cc1)C1CN(c2ccccc2)C(=O)N1 (centres undefined)	3%[44.1 µM]
CC(=O)Nc1ccc2nc(SCCOc3ccccc3Cl)sc2c1	i
COc1ccc(NC(=O)CN2CCN(CC(=O)Nc3ccccc3F)CC2)c(OC)c1	-1%
O=C(Nc1ccc2nc(SCCOc3ccccc3Cl)sc2c1)c1cccs1	2.8µM*
Cc1ccc(-c2nnc([C@H]3CCN(Cc4ncc[nH]4)C3)o2)cc1	i
O=C(NC[C@H]1OC[C@@H](N(Cc2ccccc2F)Cc2ccccc2F)[C@@H]1O)c1ccccc1	i
O=C(NCc1cccs1)c1nc(-c2cccc(C(F)(F)F)c2)c2cnccn12	1.8µM*
Cc1cn2nnc(C(=O)NCc3ccncc3)c2c(=O)[nH]1	57%
CC(C)CN1C(=O)c2ccccc2C(C(=O)Nc2ccccn2)C12CCCC2 (centres undefined)	14µM*
CCCNC(=O)N1CCC(N2CC(OCC3CC3)C23CCCCC3)CC1 (centres undefined)	8.9µM*
O=C(Cn1nc2c(cc1=O)CCCCC2)Nc1nccs1	9%
Cc1cccc(C(=O)NCc2nnc3cc(-c4nc(C(C)C)no4)ccn23)c1	10µM*
CCN1CCN(C(=O)Cn2cccc(OC)c2=O)CC1(C)C	-9%
SMILES	Pf Dd2 inh
CCN(CC)C(=O)C1CCN(c2nnc(C)c3c(C)n(-c4ccc(Cl)cc4)nc23)CC1	82%[5.79 µM]
O=C(Nc1cccc(Cl)c1)N1CC2CCCN2c2ccccc21 (centres undefined)	8.9µM*
O=C(Nc1ccc(Cl)c(-c2nc3cc(Cl)ccc3o2)c1)c1cc2ccccc2o1	2%
Cc1ccc(-c2nc3c(cnn3-c3ccccc3)c(=O)n2-c2ccc(Cl)cc2)cc1	i
COc1ccccc1-c1cc2c(ccn2C)c(C(=O)NCc2cnccn2)n1	i
CCOCCCNC(=O)c1cc2c(-c3ccc(OC)c(OC)c3)nn(C)c2s1	i
O=C1CC(c2noc(-c3ccc(Cl)cc3)n2)CN1c1ccc(F)cc1 (centres undefined)	126%
CCOC(=O)CSc1nc2ccc(NC(=O)c3ccc(Cl)cc3)cc2s1	-6%
Cc1cn2cc(C(=O)N(C)CCC(O)c3ccccc3)ccc2n1 (centres undefined)	2%
O=C(Nc1cccc(Cl)c1)c1c(NC(=O)C(F)(F)F)sc2c1CCCC2	13µM*
Cn1cc(CN2C[C@@H]3C[C@H]2C(=O)N(CC2CC2)c2ccccc2O3)c2ccccc21	-1%[44.1 µM]
Cc1ccc(C(=O)N2CCc3nc(C4CC4)nc(-c4ccc(Cl)cc4)c3C2)cc1	-30%
CN1C(=O)c2ccccc2Sc2ccc(NC(=O)COc3ccc(F)cc3)cc21	0%
CN1Cc2cccn2CC1CNC(=O)Cc1cccc(F)c1 (centres undefined)	-25%
CCC(=O)N1CCc2cc(S(=O)(=O)CCC(=O)N3CCN(c4cccc(Cl)c4)CC3)ccc21	-12%
COc1cc(NC(=O)CSc2c3c(nc4ccccc24)CCC3)cc(OC)c1OC	-8%
COCC(=O)N1CCCC(C(=O)N2CCC(OCc3ccccc3)CC2)C1 (centres undefined)	-9%
C=CCCC(CN1CCCC1)Oc1ccc(C(=O)N2CCOCC2)cn1 (centres undefined)	6.3µM*
COC(=O)CNC(=O)c1nc(-c2ccc(F)cc2)c2ccccn12	-12%[44.1 µM]
O=C(Cn1cc(S(=O)(=O)Cc2ccccc2F)c2ccccc21)Nc1ccc(F)c(Cl)c1	i
Cc1noc([C@@H]2CC(F)(F)CN2S(=O)(=O)c2ccc(F)cc2)n1	14%
O=c1cc(-c2ccccc2)nc(SCc2nc(-c3ccc(Cl)cc3)no2)[nH]1	20%
C[S+](=O)([O-])N1Cc2ccccc2CC2(CCCN2Cc2ccncc2)C1 (centres undefined)	6%
NC(Cc1ccccc1)C(=O)N1CCC2(CC1)CN(C(=O)c1ccc(Cl)cc1)CCO2 (centres undefined)	0.63µM*
CS(=O)(=O)N1CCCCC1c1nc(CCOCC2CCCC2)no1 (centres undefined)	i
SMILES	Pf Dd2 inh
N#Cc1cccc(CN2CCCOCCNC(=O)CC2)c1	6%
O=C([C@@H]1C[C@H](F)CN1S(=O)(=O)c1ccccc1F)N1CCCCC1	-9%
O=C(CO)NC1CC(=O)N(Cc2ccccc2C(F)(F)F)C1 (centres undefined)	14%
CN(C1CCc2nn(C)c(=O)n2CC1)S(=O)(=O)c1ccc2c(c1)CCCC2 (centres undefined)	i
O=C(N1CCN(S(=O)(=O)c2cccs2)CC1)N1CC2CC(C1)[C@H]1CCCC(=O)N1C2 (some centres undefined)	-18%
CC[C@H]1CN(C(=O)c2ccc(F)cc2)CC[C@H]1CC(=O)O	-16%[44.1 µM]
Cn1cc(S(=O)(=O)c2ccccc2)c(=O)c2cc(F)c(N3CCCC3)cc21	-16%
Cc1cc(C)nc(NS(=O)(=O)c2ccc(NC(=O)COc3ccc(Cl)cc3C)cc2)n1	i
O=C(NCC1(COc2cnccn2)C[C@@H](O)[C@@H](O)C1)N1CCOCC1 (some centres undefined)	18%[44.1 µM]
O=C(NC1CC1)[C@@H]1C[C@H](Oc2cccnc2)CN1C(=O)c1nccc2ccccc12	5%
COc1ccc(NC(=O)c2c(NC(=O)COc3ccccc3)sc3c2CCC(C)C3)cc1 (centres undefined)	8%
COCCN(Cc1ccc(C)cc1)Cc1ccc(C#N)cc1	i
COc1ccc(-c2noc([C@@H](C)NS(=O)(=O)c3ccccc3)c2C(=O)O)cc1	12%[44.1 µM]
O=C1[C@@H]2C[C@@H](CN2C(=O)C2CC2)Oc2ccccc2N1Cc1ccccc1	i
CCCOc1ccc(-c2nc3ccc(-c4ccc(OC)c(OC)c4OC)cc3o2)cc1	10µM*
CCN(Cc1c(O)cccc1OC)CC1CCN(CCc2ccccc2C)CC1	16µM*
COc1ccccc1NC(=O)NC1CC(=O)N(Cc2cccc(F)c2)C1 (centres undefined)	-1%
COC(=O)c1nc2n(n1)C(c1cc(OC)ccc1OC)C=C(c1ccc(Br)cc1)N2 (centres undefined)	11%
